Sampled rows, rich in hits. Any-hit rate of the full collection: about 3.2%.
DENV2 CPE rescue – protects cells from dengue virus 2 cytopathic effect | DENV2-infected cells, cytopathic effect rescue, plate reader | CPE inhibition, % at 9.99 µM | 350,000 compounds, 1.7% hits | AID 651640; in the data active = CPE inhibition above about 20%, passing the limit was not always enough; inconclusive = no clear call, values can overlap the other calls; tested in BHK-21 cells;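 note: 0% = median of neutral control wells and 100% = median of positive control wells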
INS-1E GSIS act – GLuc luminescence reporter in INS-1E cells, primary screen for activators of glucose-dependent secretion of insulin | INS-1E GLuc reporter insulin secretion, 2-3 h | activation, % at 16.6 µM | 370,000 compounds, 0.61% hits;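 active = lowest replicate activation of at least 40%, so every replicate reaches that level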;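 note: 0% = median of neutral control wells and 100% = median of IBMX positive control wells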
PGC1a acetyl inh – lowers PGC1a acetylation signal in U2OS cells | AlphaScreen anti-acetyl-lysine; with virally co-expressed GCN5 acetyltransferase | inhibition, % at 15.6 µM | 350,000 compounds, 0.17% hits | AID 651687;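 active = every replicate shows inhibition of at least 40%; inconclusive = mean inhibition at least 40% but some replicate below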;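 note: 0% = neutral control wells and 100% = positive control wells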
ERAP1 HTS inh – inhibitors of human ERAP1 aminopeptidase. recombinant ERAP1, Leu-AMC fluorescence, 60 min. 340,000 compounds, 0.15% hits. inhibition, % at 10.7 µM;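 active = mean replicate inhibition of at least 30%, or all replicates individually reaching that 30% level; inactive = mean below 30% and not every replicate reaching it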;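 note: 0% = neutral control wells and 100% = L-leucinethiol positive control wells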
rRNA inh HTS – selective bacterial rRNA inhibition in E. coli; E. coli WT GFP vs humanized-ribosome RFP mutants, fluorescence, 24 h; stronger effect = lower value; DMSO median 0, no signal -100; GFP signal change (wild-type ribosome), % (no concentration beside the values); AID 720706; 350,000 compounds, 1.6% hits;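 active = significant combined selectivity score with lowered wild-type GFP, culture density cut under 30%, mutant RFP and density less affected; inactive = any of these conditions unmet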
CaV13 FRET inh – Primary screen for inhibitors of IQ motif and Ca2+-dependent inactivation inhibitor domain binding in CACNA1D, Förster resonance energy transfer in living cells, … | HEK cells, CFP/YFP FRET ICDI-IQ, plate reader, 10 min; percent FRET-ratio fall versus neutral wells | 340,000 compounds, 0.098% hits | inhibition, % at 12.3 µM;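 active = mean replicate inhibition of at least 30% and at least 1% of replicates passing that level; inconclusive = only one of the two criteria is met; inactive = neither criterion is met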;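 note: 0% = median of the neutral control wells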
* hit, by the source's call; ? = inconclusive; · = not tested or not shown; + = active, no number; ! = a repeat was not active.

SMILES | DENV2 CPE rescue | INS-1E GSIS act | PGC1a acetyl inh | ERAP1 HTS inh | rRNA inh HTS | CaV13 FRET inh
C[C@H](CO)N1C[C@H](C)[C@@H](CN(C)C(=O)Nc2ccccc2)Oc2c(NS(=O)(=O)c3ccccc3)cccc2C1=O | 25*! | 5 | 16 | -5 | -2 | -8
O=C(Cc1cccc(NC(=O)C2CCCN(C(=O)C3CCC3)C2)c1)Nc1ccc(C(=O)N2CCOCC2)cc1 (stereo not drawn) | 32* | -1 | · | 5 | 11 | -9
O=C1O[C@@H](c2ccccc2)[C@@H](c2ccccc2)N2[C@@H](c3ccccc3OCCO)[C@]3(C(=O)Nc4ccc(C#CCCO)cc43)[C@@H](C(=O)N3CCCCCCC3)[C@H]12 | 10 | · | · | -1 | · | ·
Nc1nc(-c2ccccc2)c(CCCOc2ccc(NC(=O)CBr)cc2)c(=O)[nH]1 | 24* | · | 2 | -2 | · | -3
CCN(c1ccccc1)S(=O)(=O)c1ccc(C(=O)N2CCN(c3ccccc3F)CC2)cc1 | 53* | -4 | · | -2 | -1 | -13
COc1ccc(NCC(O)Cn2c(C)c(C)c3ccccc32)cc1 (stereo not drawn) | · | 1 | 11 | 1 | -40* | -7
C[C@H]1CCCCO[C@H](CN(C)S(=O)(=O)c2cccs2)[C@@H](C)CN([C@@H](C)CO)C(=O)c2cc(NS(=O)(=O)c3ccc(Cl)cc3)ccc2O1 | -12 | 3 | -4 | -1 | 0 | ·
C[C@@H]1CN([C@@H](C)CO)C(=O)c2cc(NC(=O)Nc3cccc4ccccc34)ccc2O[C@@H](C)CCCCO[C@H]1CN(C)S(=O)(=O)c1cccs1 | 1 | 8 | -6 | · | 1 | ·
COc1ccc(C2(C)NC(=O)N(CC(=O)c3cc(C)n(C4CC4)c3C)C2=O)cc1 (stereo not drawn) | 37* | 18 | 13 | 0 | 2 | -2
CCNC(=O)C[C@H]1CC[C@@H]2[C@@H](COc3ccc(NC(=O)c4ccc(F)c(F)c4)cc3C(=O)N2C)O1 | -8 | 4 | -3 | 0 | -2 | ·
CCOC(=O)c1cnc2ccc(C(=O)OC)cc2c1NCCN1CCOCC1 | 6 | 4 | · | 5 | -27* | -8
CCOc1ccc2nc(N3CCC(C(=O)N4CCN(C5CCCCC5)CC4)CC3)sc2c1 | ? | -11 | · | · | 5 | -2
NS(=O)(=O)c1ccc(NC(=O)COC(=O)c2cn(-c3ccccc3)nc2-c2ccc(F)cc2)cc1 | · | 65* | · | · | · | -15
O=S(=O)(c1ccc(=S)[nH]c1)N1CCCCCC1 | -2 | 42* | 33 | 0 | 1 | -5
C[C@@H]1CN([C@@H](C)CO)C(=O)c2cc(NS(=O)(=O)c3cccs3)ccc2O[C@@H]1CN(C)Cc1ccncc1 | 8 | 11 | -1 | · | 2 | ·
CN(C)C(=O)C[C@H]1C[C@@H]2c3cc(NC(=O)C4CCC4)ccc3O[C@@H]2[C@@H](CO)O1 | -2 | -3 | 15 | 0 | -4 | ·
C[C@H](CO)N1C[C@H](C)[C@H](CN(C)C(=O)Nc2ccc(F)cc2)Oc2c(NS(=O)(=O)c3ccccc3)cccc2C1=O | 17 | -16 | 5 | -1 | -5 | ·
C=CCc1c(O)c(CC)cc2c(C)cc(=O)oc12 | -4 | 18 | -1 | -85 | -14 | +
CCOc1ccccc1NC(=S)NNS(=O)(=O)c1c(C)cc(C)cc1C | 4 | 26 | · | -3 | -16* | -3
CC(=O)NC1=NC(=O)/C(=C/c2cc(C)n(-c3ccc(NC(C)=O)cc3)c2C)S1 | -4 | -46 | 2 | 7 | -29* | -2
CC(C)=CC(=O)OCc1cc([N+](=O)[O-])cc2c1OCOC2 | 0 | 8 | -7 | 0 | -16* | -7
C[C@@H](O)C#Cc1ccc2c(c1)O[C@@H](CN(C)C(=O)c1ccccc1)[C@@H](C)CN([C@@H](C)CO)S2(=O)=O | 16 | -1 | -16 | -2 | 3 | ·
O=C(C[C@@H]1CC[C@H]2[C@@H](COC[C@H](O)CN2C(=O)Nc2ccc(Cl)cc2)O1)N1CCCCC1 | -7 | -23 | 1 | -2 | -47 | ·
CO[C@@H]1CN(C)C(=O)c2ccc(NC(=O)c3ccc(F)cc3)cc2OC[C@H](C)N(C(=O)CN(C)C)C[C@H]1C | ? | 9 | -2 | 3 | 0 | ·
O=S(=O)(c1ccccc1F)N1CC[C@H]2[C@H](CO)Nc3ccc(-c4cccc(F)c4)cc3[C@H]21 | 29* | 18 | -9 | -1 | -16 | ·

Screens deposited in PubChem BioAssay by Broad Institute.
